# Results published in the supplement of paper PMC8728848.
# The entries come from a sample that favours the strongest signals as a whole.
# Columns and labels:
# Test in all cases: glycan array binding signal (z-score within array); higher = stronger binding
# Details in all cases: glycan notation: IUPAC condensed, linker removed
# [1] = target: Fuc(a1-2)Gal(b1-3)GlcNAc(b1-3)Gal(b1-4)Glc
# How it was run: (§1)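 The Consortium for Functional Glycomics database supplied 3228 glycan arrays, of which those lacking an available protein sequence were dropped. The binding signal, a within-array Z-score, was averaged across arrays of the same protein sequence and across linkers. Negative scores can be read as non-binding.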
# [2] = target: Fuc(a1-2)Gal(b1-3)GlcNAc6S
# How it was run: as §1
# [3] = target: Fuc(a1-2)Gal(b1-3)[Fuc(a1-4)]GlcNAc(b1-2)Man(a1-3)[Fuc(a1-2)Gal(b1-3)[Fuc(a1-4)]GlcNAc(b1-2)Man(a1-6)]Man(b1-4)GlcNAc(b1-4)[Fuc(a1-6)]GlcNAc(b1-4)[Fuc(a1-6)]GlcNAc
# How it was run: as §1
# [4] = target: Fuc(a1-2)Gal(b1-4)GlcNAc(b1-2)Man
# How it was run: as §1
# [5] = target: Fuc(a1-2)Gal(b1-4)GlcNAc(b1-3)[Fuc(a1-2)Gal(b1-4)GlcNAc(b1-6)]GalNAc
# How it was run: as §1
# [6] = target: Fuc(a1-2)Gal(b1-4)GlcNAc(b1-6)GalNAc
# How it was run: as §1
# [7] = target: Fuc(a1-2)Gal(b1-4)[Fuc(a1-3)]GlcNAc(b1-3)Gal(b1-4)[Fuc(a1-3)]GlcNAc(b1-3)Gal(b1-4)[Fuc(a1-3)]GlcNAc
# How it was run: as §1
# [8] = target: Fuc(a1-2)Gal6S(b1-4)Glc
# How it was run: as §1
# [9] = target: Fuc(a1-2)[Gal(a1-3)]Gal(b1-4)GlcNAc(b1-3)[Fuc(a1-2)[Gal(a1-3)]Gal(b1-4)GlcNAc(b1-6)]GalNAc
# How it was run: as §1
# [10] = target: Fuc(a1-2)[Gal(a1-3)]Gal(b1-4)[Fuc(a1-3)]GlcNAc(b1-3)GalNAc
# How it was run: as §1
# [11] = target: Fuc(a1-2)[GalNAc(a1-3)]Gal
# How it was run: as §1
# [12] = target: Fuc(a1-2)[GalNAc(a1-3)]Gal(b1-3)GlcNAc(b1-3)GalNAc
# How it was run: as §1
# [13] = target: Fuc(a1-2)[GalNAc(a1-3)]Gal(b1-4)[Fuc(a1-3)]GlcNAc(b1-3)GalNAc
# How it was run: as §1
# [14] = target: Fuc(a1-3)[GalNAc(b1-4)]GlcNAc
# How it was run: as §1
# [15] = target: Gal(a1-3)Gal(b1-4)GlcNAc(b1-2)Man
# How it was run: as §1
# [16] = target: Gal(a1-3)Gal(b1-4)GlcNAc(b1-2)Man(a1-3)[Gal(a1-3)Gal(b1-4)GlcNAc(b1-2)Man(a1-6)]Man(b1-4)GlcNAc(b1-4)GlcNAc
# How it was run: as §1
# [17] = target: Gal(a1-4)Gal(b1-4)Glc
# How it was run: as §1
# [18] = target: Gal(b1-3)Gal
# How it was run: as §1
# [19] = target: Gal(b1-3)GalNAc(b1-4)Gal(b1-4)Glc
# How it was run: as §1
# [20] = target: Gal(b1-3)GlcNAc(b1-2)Man
# How it was run: as §1
# [21] = target: Gal(b1-3)GlcNAc(b1-3)GalNAc
# How it was run: as §1
# [22] = target: Gal(b1-3)[Fuc(a1-4)]GlcNAc(b1-6)GalNAc
# How it was run: as §1
# [23] = target: Gal(b1-4)Gal
# How it was run: as §1
# [24] = target: Gal(b1-4)GlcNAc(b1-2)Man(a1-6)[Man(a1-3)]Man(b1-4)GlcNAc(b1-4)GlcNAc
# How it was run: as §1
# [25] = target: Gal(b1-4)GlcNAc(b1-3)Gal(b1-3)GalNAc
# How it was run: as §1
# [26] = target: Gal3S(b1-4)[Fuc(a1-3)]Glc6S
# How it was run: as §1
# [27] = target: Gal3S6S(b1-4)GlcNAc
# How it was run: as §1
# [28] = target: Gal3S6S(b1-4)GlcNAc6S
# How it was run: as §1
# [29] = target: Gal6S(b1-4)GlcNAc6S
# How it was run: as §1
# [30] = target: GalNAc(a1-3)Gal
# How it was run: as §1
binder,measurement,setting,value
TAL6-6LysM (Trichoderma atroviride) (protein) AASKLGVPQPAQRDQVNCQLYAVQPNDNCIDISSKNNITYAQLLSWNPSLSSTCSNLASLNSSSICVSNPKGTFSISSNTVGATDIATTTAPVPSPTLDQTTSRCAKYYQVSDGDDCSHLTAQFAITLKDFIFLNSEVWQNCTNLELGYYYCVEPVGYISTYPGYLPTATTKPFNQTSATSLPYDGDPWARFSSNSSVIPIANGTRVDCYSYVYVKNLTENLFADCWNMASMYEITREELVLWNPSLGNDGSSGSNLSGAEASQVASSIAIPTTAPSSITTNLYTYPCTVAANISYCVALVSSTGALPTNTAPPGPHASGEISNCTAWFAPEAYDTCKSILDIFEMSFANFYKMNPSVGPDCSGLAVGTNYCVSTYPNGEDPNDDWDGDDSIPSISPTGIITPTPTQSGMVSNCNKFYDVHSNDGCSAIASSQHVDLSSLYKWNPAIKTDCSGLQASVYVCIGILTTSMSTTSKLPTTTSKPSTTSKPPTGITTPTPTQSGMVKNCNKFYDVHSGDGCSAIASSQKVNLSSFYLWNPAVKTDCSGLQASVFVCIGTLTTSMSTTTSKLPTTTSKPSTTSKPPTGIITPTPTQNGMVKNCNKFYDVHSGDGCSAIASSQKVNLSSFYLWNPAVKTDCSGLQASVFVCVGTATTTTAAGITTPTPTQSGMVSGCNKFYDVHAGDGCSAIASSQKIALSSLYKWNPAVKTDCSGLQASVYICIGVGNAAAARVTGAAASFLEQKLISEEDLNSAVDHHHHHH,glycan array binding signal (z-score),[1],-0.234
same,glycan array binding signal (z-score),[2],0.906
same,glycan array binding signal (z-score),[3],0.449
same,glycan array binding signal (z-score),[4],-0.377
same,glycan array binding signal (z-score),[5],-0.205
same,glycan array binding signal (z-score),[6],3.12
same,glycan array binding signal (z-score),[7],2.68
same,glycan array binding signal (z-score),[8],-0.385
same,glycan array binding signal (z-score),[9],-0.724
same,glycan array binding signal (z-score),[10],0.955
same,glycan array binding signal (z-score),[11],-0.757
same,glycan array binding signal (z-score),[12],0.204
same,glycan array binding signal (z-score),[13],-0.108
same,glycan array binding signal (z-score),[14],2.99
same,glycan array binding signal (z-score),[15],0.538
same,glycan array binding signal (z-score),[16],0.08
same,glycan array binding signal (z-score),[17],2.69
same,glycan array binding signal (z-score),[18],-0.192
same,glycan array binding signal (z-score),[19],-0.503
same,glycan array binding signal (z-score),[20],3.66
same,glycan array binding signal (z-score),[21],-0.729
same,glycan array binding signal (z-score),[22],1.02
same,glycan array binding signal (z-score),[23],-0.397
same,glycan array binding signal (z-score),[24],0.445
same,glycan array binding signal (z-score),[25],-0.573
same,glycan array binding signal (z-score),[26],2.96
same,glycan array binding signal (z-score),[27],2.51
same,glycan array binding signal (z-score),[28],3
same,glycan array binding signal (z-score),[29],-0.018
same,glycan array binding signal (z-score),[30],2.44
